Compounds with a hit are over-represented: about 1.7% of the library has one in this group of screens.
Vif imaging: HIV Vif self-association inhibitors, primary screen, imaging, HEK293T, single point | HEK293T cells, Vif self-association by quenched fluorescence, 24 h | inhibition, % at 7.49 µM | 0.35% of 340,000 active; in the data active = inhibition above about 50%, passing the limit was not always enough; inconclusive = no clear call, values can overlap the other calls; inactive = below about 31%
CFTR F508del cor: F508del CFTR correction, initial screen, CFBE line, single point. 0.36% of 350,000 active. CFBE cells, YFP halide quenching; stimulated with forskolin plus potentiator P3; % fluorescence drop versus neutral controls. activity (quench increase), % at 7.58 µM;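 active = mean added fluorescence quench of at least 8% versus neutral control, with both replicates also reaching 8%; inconclusive = only one of the mean or replicate conditions met; inactive = mean below 8% and not both replicates reaching 8%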;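 note: cells transiently co-express mutant CFTR-F508del with the halide-sensitive YFP; corrector assay measuring rescue of mutant channel to the surface after 24 h compound exposure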
FGF22 binding: binders of human FGF22 protein, primary screen, FGF22 synaptogenesis inhibitor project, biophysical, thermal shift, single point; Fibroblast growth factor 22 (Homo sapiens), Q9HCT0; recombinant FGF22 thermal shift, SYPRO orange fluorescence; percent of sucrose octasulfate shift, DMSO zero; activity (Tm shift, normalised), % at 9.99 µM; 1.5% of 340,000 active;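 active = mean Tm shift, scaled 0 neutral to 100 positive control, at about 1.3% or above, every replicate too, limit read from the data; inconclusive = no clear call, values can overlap the other calls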
Target sequence (Q9HCT0 whole entry, looked up): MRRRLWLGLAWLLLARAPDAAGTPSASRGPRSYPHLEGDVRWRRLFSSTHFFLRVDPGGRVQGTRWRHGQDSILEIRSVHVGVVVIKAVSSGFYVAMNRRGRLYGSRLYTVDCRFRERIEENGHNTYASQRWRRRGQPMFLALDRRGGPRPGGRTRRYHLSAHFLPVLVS
* marks the source's active call; other numbers are inactive results; ? = inconclusive; . = no result shown.

SMILES	Vif imaging	CFTR F508del cor	FGF22 binding
CC(=O)Nc1cccc(NC(=O)CS(=O)(=O)c2cn(CC(=O)N3CCOCC3)c3ccccc23)c1	-7	0	43*
O=C(C[C@@H]1CC[C@H](NS(=O)(=O)c2ccccc2)[C@H](CO)O1)N1CCc2ccccc2C1	.	-1	0
COc1cc(OC)c(C(=O)OCC(=O)Nc2cc(C)on2)cc1OC	-4	-1	43*
CC1CN(S(=O)(=O)c2cccc(C(=O)NCCCn3ccnc3)c2)CC(C)O1 (stereo not drawn)	3	.	.
COc1cccc(/C=C(/C(=O)OCC(=O)NC2CCCCCCC2)c2ccccc2)c1	-8	1	0
CCN(CC)c1ccc2cc(C(N)=O)c(=O)oc2c1	132*	0	0
Cc1noc(C)c1NC(=O)Nc1ccc2c(c1)C(=O)N([C@@H](C)CO)C[C@@H](C)[C@H](CN(C)C(=O)Nc1ccc(F)cc1)OCCCC[C@H](C)O2	.	2	0
C[C@@H]1CCCCO[C@@H](CN(C)Cc2ccc(Cl)c(Cl)c2)[C@H](C)CN([C@H](C)CO)C(=O)c2cc(N(C)C)ccc2O1	.	4	-1
CC(C)NC(=O)N(C)C[C@H]1Oc2ccc(NC(=O)NC3CCCCC3)cc2CC(=O)N([C@@H](C)CO)C[C@@H]1C	.	-3	0
CCN1/C(=c2/s/c(=C3/C(=O)N(c4ccccc4)N=C3C)n(CC)c2=O)C=Cc2ccccc21	2	2	0
NC(=O)c1cc(-c2ccccc2)sc1NC(=O)CN1CCCCC1	-2	2	43*
COc1cccc(S(=O)(=O)Nc2ccc3c(c2)C(=O)N(C)C[C@H](OC)[C@@H](C)CN(Cc2ccccc2F)[C@@H](C)CO3)c1	.	0	0
O=C(Cc1ccc(F)cc1)NC1CCSC1=O (stereo not drawn)	4	-2	43*
CCC(=O)Nc1ccc2c(c1)OC[C@@H](C)N(C(=O)CC1CC1)C[C@@H](C)[C@@H](OC)CN(C)C2=O	.	1	0
O=C(C[C@H]1CC[C@H]2[C@@H](COC[C@@H](O)CN2C(=O)c2cnccn2)O1)NCc1ccc(F)cc1	.	0	0
CC(C)CNC(C)C(=O)Nc1ccc(S(N)(=O)=O)cc1 (stereo not drawn)	9	1	43*
O=C(Nc1ccc2ccccc2c1)c1cccc([N+](=O)[O-])c1	-8	-3	0
O=C(O)CC(NC(=O)C12CC3CC(CC(C3)C1)C2)c1ccc(Cl)cc1 (stereo not drawn)	-8	-1	1
O=C(C[C@H]1CC[C@@H](NC(=O)Cc2cccnc2)[C@@H](CO)O1)Nc1ccccc1	.	2	.
O=C(NCc1ccccc1C(F)(F)F)c1cccc2c1C(=O)c1ccc(N3CCC(N4CCCCC4)CC3)cc1S2(=O)=O	75*	-4	0
COc1ccc(Cn2cc(C(=O)c3ccccc3)c(=O)c3cc(OC)ccc32)cc1	-5	2	0
O=C(C[C@@H]1CC[C@H](NC(=O)Cc2cccnc2)[C@H](CO)O1)Nc1ccccc1	.	-1	.
CCCNC(=O)N1CC2(CN(S(=O)(=O)c3cccc(OC)c3)C2)c2c(n(C)c3cc(OC)ccc23)[C@H]1CO	.	8.6*	.
CCOC(=O)CSc1ccc(C(=O)N2CCN(C)CC2)cc1[N+](=O)[O-]	-1	-5	43*
COc1cc2ccccc2cc1C(=O)Nc1ccc(Cl)cn1	84*	-1	0
SMILES	Vif imaging	CFTR F508del cor	FGF22 binding
COc1ccc(NC(=O)CN2C(=O)NC3(CCCCCCC3)C2=O)cc1	.	4	0
Cc1ccc(S(=O)(=O)NCCCNS(=O)(=O)c2ccc(C)cc2)cc1	-3	20*	0
Cc1noc(C)c1NC(=O)N(C)C[C@@H]1Oc2c(NC(=O)Nc3ccc(F)cc3)cccc2C(=O)N([C@@H](C)CO)C[C@H]1C	.	-3	0
Cc1oc(-c2cc(F)ccc2F)nc1CN1CCN(c2ncnc3ccccc23)CC1	-19	1	0
COCCCNC(=S)N1CCN(Cc2ccc3c(c2)OCO3)CC1	-2	-2	44*
COCC(=O)N(C)C[C@H]1Oc2ncc(-c3ccccc3C)cc2C(=O)N([C@H](C)CO)C[C@@H]1C	.	-1	0
C[C@@H]1CCCCO[C@H](CN(C)C(=O)CCC(F)(F)F)[C@@H](C)CN([C@@H](C)CO)C(=O)c2cc(NS(=O)(=O)c3ccccc3)ccc2O1	.	-1	0
O=C(OCc1nnc(-c2ccccc2)o1)c1ccccc1	-9	-2	43*
CCOC(=O)C1(CCOc2ccccc2)CCN(Cc2ccncc2)CC1	-3	3	0
Cc1cccc(CC(=O)Nc2cccnc2)c1	-1	8.4*	0
O=C(C[C@H]1C[C@H]2c3cc(NC(=O)Nc4ccc(C(F)(F)F)cc4)ccc3O[C@H]2[C@@H](CO)O1)NCc1ccc2c(c1)OCO2	.	-1	0
CC(=O)Cc1nsc(NC(=O)c2ccc(Br)o2)n1	-3	-7	0
C[C@H](NC(=O)[C@H]1[C@H](CO)[C@H]2Cn3c(ccc(-c4ccccc4F)c3=O)[C@@H]1N2C)c1ccccc1	.	.	0
Cc1cc(NC(=O)c2ccc(N3C(=O)C4C5C=CC(C5)C4C3=O)cc2)no1 (stereo not drawn)	2	-1	44*
Cc1ccc(S(=O)(=O)N[C@@H]2CC[C@H](CC(=O)NCCN3CCCCC3)O[C@@H]2CO)cc1	.	2	0
COc1ccc(NC(=O)c2nc[nH]c2C(=O)N(C)CCO)cc1	16	0	43*
CO[C@@H]1CN(C)C(=O)c2cc(NC(=O)c3ccno3)ccc2OC[C@H](C)N(S(C)(=O)=O)C[C@H]1C	.	-1	0
CCCCN(C)CCCNC(=O)c1cn(CC)c2ccc(S(=O)(=O)N3CCc4ccccc4C3)cc2c1=O	0	2	0
CCCNC(=O)N1CC2(C1)[C@@H](c1ccccc1)[C@@H](CO)N2Cc1ccc(F)cc1	.	2	0
C[C@@H]1CN([C@H](C)CO)C(=O)c2cc(C3=CCCCC3)cnc2O[C@@H]1CN(C)C(=O)Nc1ccc(F)cc1	.	2	0
CCNC(=O)C[C@H]1CC[C@@H]2[C@H](COC[C@@H](O)CN2C(=O)c2cc(Cl)cc(Cl)c2)O1	.	1	0
O=C(NCc1ccccc1C(F)(F)F)c1cccc2c1C(=O)c1ccc(N3CCOCC3)cc1S2(=O)=O	-3	0	0
O=C(Cc1ccccn1)NCC[C@H]1CC[C@H](NC(=O)c2ccccc2F)[C@@H](CO)O1	.	5	0
Cn1[nH]c(C(F)(F)F)c(C=Nc2ccc(Cl)cc2)c1=O	-16	0	43
COC(=O)c1c(-n2c(C)cc(C=O)c2C)sc2c1CCCC2	84*	0	0
SMILES	Vif imaging	CFTR F508del cor	FGF22 binding
CCCCNS(=O)(=O)c1ccc(NC(=O)C2CCCO2)cc1 (stereo not drawn)	-4	.	.
Cc1[nH]c2ccc(F)cc2c1CCN(Cc1ccco1)C(=S)NC(C)(C)C	3	-2	43*
COC(=O)COc1ccc(/C=N/NC(=O)CN(c2ccccc2OC)S(=O)(=O)c2ccccc2)cc1	57*	-4	0
O=C1C2C3c4ccccc4C(c4ccccc43)[C@@H]2C(=O)N1c1ccccn1 (stereo partly drawn)	-1	1	0
CC1CCC(NC(=S)NCCN(C)C)CC1 (stereo not drawn)	-11	-3	0
COc1ccc(NC(=O)C(CC(=O)O)Cc2ccccc2)cc1 (stereo not drawn)	10	.	.

Screening results from PubChem BioAssay.
